Results filed as inconclusive are left out. Values without a mark were called inactive. Activity calls are given as the source filed them. Calls follow the shape of the dose curve; as a rule, active = well fitted curve in the direction sought with a large enough effect; inconclusive = small, poorly fitted or top-dose-only effect, or another doubt; inactive = no such curve, though single readings can be large; an effect the other way counts as inactive or inconclusive.

Assay [1] relates to CRL-7250. Description: Cytotoxic Profiling of Annotated Libraries Using Quantitative High-Throughput Screening (AID 1296008). Also: nearly all actives have a fitted effect of over 60% in size. Also: potency is read from the fitted curve at half-maximal effect. As to max response: % is scaled to controls: 0 for no effect and ±100 for the full control effect. As to conditions: Five cell lines viability, CellTiter-Glo ATP luminescence, 48-72 h; max response: stronger effect = lower value. Put shortly: (§1)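 Cells exposed to compounds for 48 or 72 hr at 37 degrees Celsius. Viability read as ATP-coupled luminescence with CellTiter-Glo after 10 min at room temperature.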

Assay [2] has as its system HEK293. The description is as above. The note with it: Five cell lines viability, CellTiter-Glo ATP luminescence, 48-72 h; max response: stronger effect = lower value. Put shortly:
as §1
Background: Cellular ATP, detected with luciferase, serves as a proxy for viable cell number.

In assay [3] the test system is HaCat. Described as above. The note with it: Five cell lines viability, CellTiter-Glo ATP luminescence, 48-72 h; max response: stronger effect = lower value. Put shortly: as §1
The subject of assay [4] is KB-3-1. The assay is described as above. As to conditions: Five cell lines viability, CellTiter-Glo ATP luminescence, 48-72 h; max response: stronger effect = lower value. Put shortly:
as §1

Assay [5] relates to NIH3T3. The assay is described as above. As to conditions: Five cell lines viability, CellTiter-Glo ATP luminescence, 48-72 h; max response: stronger effect = lower value. Put shortly: as §1
Assay [6] concerns NIH3T3. Briefly: qHTS assay to identify novel small-molecules to repurpose for Merkel cell carcinoma treatment (AID 1296009). Also: nearly all actives have a fitted effect of over 60% in size. As to conditions: MCC and control cell lines, CellTiter-Glo viability, 72 h; at 44.8 µM (top of the series) unless noted. Put shortly: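 CellTiter-Glo luminescence after 72 hr compound exposure at 37 degree celsius gave cell viability. Libraries NPC and MIPE were run as 8- and 11-point dose responses; RLUs normalized to DMSO (negative) and no-cell (cytotoxicity) controls.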
A general note: qHTS replaces the single test concentration by a dilution series.

The test system of assay [7] is C33A. Briefly: Primary qHTS to identify gynecologic anti-cancer compounds using libraries of approved drugs and bioactive compounds (AID 1345084). Also: nearly all actives have a fitted effect of over 55% in size. Also: potency is read from the fitted curve at half-maximal effect. As to activity change, negative = cytotoxicity: % is scaled to controls: 0 for no effect and ±100 for the full control effect. As to conditions: Gynecologic cancer cell panel viability, ATPlite luminescence, 48 h; series mostly up to 57.5 µM. Put shortly:
(§2)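 48 h compound exposure at 37 C, 5% CO2; five-point qHTS. ATPlite luminescence readout of cell ATP.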

Assay [8] has as its system CAOV3. The assay is described as above. As to conditions: Gynecologic cancer cell panel viability, ATPlite luminescence, 48 h; series mostly up to 57.5 µM. Put shortly:
as §2

Assay [9] concerns CASKI. The description is as above. As to conditions: Gynecologic cancer cell panel viability, ATPlite luminescence, 48 h; series mostly up to 57.5 µM. Put shortly:
as §2

For assay [10], the system named is Es-2. The description is as above. As to conditions: Gynecologic cancer cell panel viability, ATPlite luminescence, 48 h; series mostly up to 57.5 µM. Put shortly:
as §2

Assay [11] concerns HeLa. The description is as above. As to conditions: Gynecologic cancer cell panel viability, ATPlite luminescence, 48 h; series mostly up to 57.5 µM. Put shortly:
as §2

The subject of assay [12] is Hek293T. Described as above. The note with it: Gynecologic cancer cell panel viability, ATPlite luminescence, 48 h, control line for the selectivity index; series mostly up to 57.5 µM. Put shortly: as §2
Assay [13] deals with JEG-3. The assay is described as above. As to conditions: Gynecologic cancer cell panel viability, ATPlite luminescence, 48 h; series mostly up to 57.5 µM. Put shortly:
as §2

The subject of assay [14] is OV90. The description is as above. The note with it: Gynecologic cancer cell panel viability, ATPlite luminescence, 48 h; series mostly up to 57.5 µM. Put shortly:
as §2

For `CC(=O)O[C@@]1(C)[C@@H]2CC(=C(C)C)C(=O)C[C@@]2(C)CC[C@H]1OC(=O)C1(C)OC1C` (stereo partly drawn), the max response in assay [1] is 1.92%; in [2], -20.6%; in assay [3], 0.799%; in [4], 0.573%. The call in [5], in assay [6] and in assay [9] was inactive. Also, the Potency entry in assay [7], in assay [8], in assay [10], in assay [11], in assay [12] and in assay [13] was “inactive” in each case. Besides, in [14], the Potency entry was “inactive”.

As for `CC(=O)OCC1OC(O[C@H]2CC[C@]34C[C@]35CC(O)[C@]3(C)[C@@H]([C@H](C)CC/C=C(\C)C(=O)O)C(O)C[C@@]3(C)C5CC[C@H]4C2(C)C)C(O)C(O)C1OC1OCC(O)C(O)C1O` (stereo partly drawn), the max response is -0.106% in [1], -3.14% in assay [2], 2.3% in [3] and 7.5% in assay [4]. In assay [5], the compound was called inactive. For the same compound, the outcome in assay [6] was “inactive [at 9.27 µM]”. The activity change, negative = cytotoxicity was -4.66% [at 11.6 µM] in assay [7]; -5.98% [at 11.6 µM] in [8]; -12.9% [at 11.6 µM] in assay [9]; -0.425% [at 11.6 µM] in assay [10]; 6.1% [at 11.6 µM] in [11]; -4.45% [at 11.6 µM] in assay [12]. The activity change, negative = cytotoxicity is -9.54% [at 11.6 µM] in [13] and -7.9% [at 11.6 µM] in assay [14].

For `CC(=O)NCC1CN(c2ccc(-c3ccc(CNCc4cn[nH]n4)cc3)c(F)c2)C(=O)O1` (stereo not drawn), the max response was 0.231% in assay [1], 1.71% in [3] and -15.8% in assay [4]. Further, the Potency in [2] is 1.3 µM (active). Besides, the compound was called inactive in assay [5], in assay [6] and in [9]. The Potency result in assay [7], in assay [8], in [10], in assay [11], in assay [12] and in assay [13] was “inactive” in each case. Further, the Potency result in assay [14] is “inactive”.

In the case of `C#CCCCn1cc(-c2cccc3c2N[C@@H](C)CC(=O)N3)cn1`, the Potency was 18.4 µM (active) in assay [1] and 28.2 µM (active) in assay [11]. Moreover, the results for the max response in assay [2] and in assay [3] were -6.8% and -14.3%, respectively. Besides, the compound was called inactive in assay [4], in [5], in [6] and in [9]. The Potency entry in assay [7], in assay [8], in assay [10], in assay [12], in [13] and in [14] was “inactive” each time.

In the case of `CCC(=O)OCC(=O)[C@@]1(OC(=O)CC)[C@@H](C)C[C@H]2[C@@H]3CCC4=CC(=O)C=C[C@]4(C)[C@@]3(F)[C@@H](O)C[C@@]21C`, the figures for the max response in assay [1], in assay [2] and in assay [3] were -9.64%, -7.33% and -29.8%, respectively. Also, the compound was classed as inactive in assay [4], in assay [5], in assay [6] and in assay [9]. Further, the Potency result in assay [7], in [8], in assay [10], in [11], in assay [12] and in [13] was “inactive” each time. In addition, in assay [14], the Potency entry was “inactive”.

Turning to `COC(=O)C1=COC(O[C@@H]2O[C@H](CO)[C@@H](O)[C@H](O)[C@H]2O)C2C(C)C(=O)CC12` (stereo partly drawn), the max response in [1] is -2.22%; in [2], -2%; in assay [3] it was -11.3%; in assay [4] it was 2.31%. Also, the call in assay [5], in [6] and in assay [9] was inactive. The Potency entry in assay [7], in assay [8], in assay [10], in assay [11], in assay [12] and in assay [13] was “inactive” in each case. The Potency result in [14] was “inactive”.

For H-DPPDPDRFYGMM-NH2, the call in assay [1], in assay [4], in [5] and in assay [9] was inactive. Also, the max response in assay [2] was -1.35%; in [3], -3.96%. In assay [6], the outcome is “inactive [at 17.4 µM]”. Further, the Potency result in assay [7], in assay [8], in assay [10], in [11], in assay [12] and in assay [13] was “inactive” in each case. In [14], the Potency result was “inactive”.

In the case of `COc1ccc(/C=C/C(=O)O[C@@H]2[C@@H](OC(C)=O)[C@@H](OC(C)=O)[C@H](O[C@H]3[C@@H]4C=CO[C@@H](O[C@@H]5O[C@H](CO)[C@@H](O)[C@H](O)[C@H]5O)[C@@H]4[C@@]4(CO)O[C@@H]34)O[C@H]2C)cc1`, the outcome in [1], in [5] and in assay [9] was inactive. Also, the max response was -1.95% in assay [2], 0.723% in [3] and 2.76% in assay [4]. Further, in assay [6], the outcome was “inactive [at 17.4 µM]”. Besides, the Potency result in assay [7], in [8], in assay [10], in [11], in assay [12] and in assay [13] was “inactive” throughout. In addition, the Potency entry in assay [14] was “inactive”.

As to `Cc1ccc2nc(NC(=O)CSc3nc4c(c(=O)n3-c3ccc(F)cc3)SCC4)sc2c1`, the max response is -14.2% in assay [1], -0.604% in assay [2], 1.13% in [3] and 9.39% in assay [4]. Besides, the compound was called inactive in assay [5], in [6] and in [9]. Also, the Potency entry in assay [7], in assay [8], in assay [10], in [11], in [12] and in assay [13] was “inactive” throughout. Besides, the Potency result in [14] is “inactive”.

Turning to `CC1(C)CCCC2(C)c3c4c(c(=O)oc(=O)c3=CCC12)=CCC1C(C)(C)CCCC41C` (stereo not drawn), the max response is -2.61% in assay [1], 2.74% in [2] and 0.0105% in assay [3]. The outcome in [4], in assay [5] and in assay [9] was inactive. Further, the outcome in assay [6] is “inactive [at 17.4 µM]”. In addition, the Potency entry in assay [7], in assay [8], in [10], in assay [11], in [12] and in assay [13] was “inactive” in each case. Also, the Potency entry in [14] is “inactive”.

`CC(=O)O[C@@H]1C(=O)C(C)=C(CCC(C)CC(=O)O)[C@@]2(C)CCCC(C)(C)C12` (stereo partly drawn): the outcome in [1], in [5], in [6] and in assay [9] was inactive. The max response was 0.534% in [2], -6.8% in assay [3] and -5.14% in [4]. In addition, the Potency entry in assay [7], in assay [8], in assay [10], in [11], in [12] and in assay [13] was “inactive” in each case. The Potency result in assay [14] is “inactive”.

As to `Cc1cn2cc(CC(=O)N3CCC4(CC3)CN(Cc3ccc(-n5nccn5)cc3Cl)C4)nc2s1`, the max response in assay [1] is 2.68%; in [3], 2.32%; in [4] it was 0.0455%. Further, in assay [2], the Potency was 16.4 µM (active). Further, the result in assay [5], in [6] and in assay [9] was inactive. Further, the Potency result in assay [7], in [8], in assay [10], in assay [11], in assay [12] and in assay [13] was “inactive” throughout. Besides, the Potency result in assay [14] was “inactive”.

The values are drawn from PubChem BioAssay (NCATS).
